Results reported in PubChem BioAssay.
Values without a mark were called inactive. For some assays here: Results with a measured potency or affinity are listed apart. Active and inactive are the calls of the source. Unless noted, how the calls were made is not given here.

How the values were obtained:
[1] = antimalarial activity against Dd2 strain (AID 2302;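 active means growth inhibition above 50% at the single 2 µM test dose, taken to imply half-maximal potency below 2 µM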;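 further: 0% = DMSO untreated growth and 100% = chloroquine plus artemisinin killed control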); conditions: P. falciparum Dd2 in RBCs, LDH growth readout, 72 h; at 2 µM; active compounds read high
[2] = HepG2 cytotoxicity, primary screen, cytotoxicity control for P. falciparum antimalarial project, cell-based, ATP luminescence (AID 2303;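 active means inhibition above 50%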;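 further: 0% = DMSO wells and 100% = digitonin-killed cells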); conditions: HepG2 viability, 24-48 h, at 10 µM, active compounds read high
[3] = biological target: L-lactate dehydrogenase (Plasmodium falciparum (isolate CDC / Honduras)) (UniProt Q27743); experiment: PfLDH activity inhibition – cell lysate, 3D7 strain, counter-screen for P. falciparum growth inhibition project (AID 2304);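 further: 0% = vehicle and 100% = reference inhibitor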; conditions: P. falciparum 3D7 crude extract, LDH APAD/NBT absorbance; at 2 µM; active compounds read high
[4] = inhibition of 3D7 malaria parasite growth – strain 3D7 (AID 2306);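 further: 0% = DMSO wells and 100% = chloroquine plus artemisinin control wells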; conditions: P. falciparum 3D7 erythrocytic growth, LDH absorbance, 72 h; at 2 µM; active compounds read high
[5] = biological target: Calcium-dependent protein kinase 1 (Plasmodium falciparum (isolate 3D7)) (UniProt P62344); experiment: PfCDPK1 kinase inhibitors, biochemical, TCAMS library (AID 1159585; cut-off not given, nearly all actives have IC50 up to about 0.98 µM;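 further: inhibitors leave more ATP so luminescence rises with inhibition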); conditions: recombinant PfCDPK1, Kinase-Glo ATP depletion luminescence
[6] = biological target: Plasmodium falciparum protein kinase 6 (PK6, PF3D7_1337100) (UniProt Q8IDW1); experiment: PfPK6 kinase inhibitors, biochemical, TCAMS library (AID 1159586); conditions: recombinant PfPK6, Kinase-Glo ATP depletion luminescence
[7] = biological target: Protein kinase 7 (PK7), Plasmodium falciparum 3D7 (PF3D7_0213400) (UniProt Q7YTF7); experiment: inhibition of Plasmodium PK7 catalytic activity – biochemical, TCAMS antimalarial set, Kinase-Glo luminescence (AID 1159587); conditions: recombinant PfPK7, Kinase-Glo ATP depletion luminescence
[8] = biological target: Calcium-dependent protein kinase 4 (Plasmodium falciparum (isolate 3D7)) (UniProt Q8IBS5); experiment: PfCDPK4 kinase inhibitors, biochemical, TCAMS library (AID 1159588; cut-off not given, nearly all actives have IC50 up to about 0.91 µM); conditions: recombinant PfCDPK4, Kinase-Glo ATP depletion luminescence
Sequence of Calcium-dependent protein kinase 4 (Plasmodium falciparum (isolate 3D7)) (Q8IBS5 whole entry, looked up): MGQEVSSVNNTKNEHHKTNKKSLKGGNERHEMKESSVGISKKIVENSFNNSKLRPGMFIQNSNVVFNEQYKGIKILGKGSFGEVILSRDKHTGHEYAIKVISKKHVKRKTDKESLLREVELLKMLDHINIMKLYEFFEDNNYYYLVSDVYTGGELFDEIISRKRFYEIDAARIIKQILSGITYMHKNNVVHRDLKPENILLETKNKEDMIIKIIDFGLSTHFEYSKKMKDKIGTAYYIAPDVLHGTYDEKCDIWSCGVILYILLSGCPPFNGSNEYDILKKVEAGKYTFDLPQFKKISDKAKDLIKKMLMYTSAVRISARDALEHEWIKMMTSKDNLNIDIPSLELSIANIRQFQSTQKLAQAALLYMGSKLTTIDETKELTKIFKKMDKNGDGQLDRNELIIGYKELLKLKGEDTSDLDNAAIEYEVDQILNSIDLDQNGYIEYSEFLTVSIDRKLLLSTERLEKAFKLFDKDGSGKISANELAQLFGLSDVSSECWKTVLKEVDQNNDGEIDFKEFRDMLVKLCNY

Sequence of Calcium-dependent protein kinase 1 (Plasmodium falciparum (isolate 3D7)) (P62344 whole entry, looked up): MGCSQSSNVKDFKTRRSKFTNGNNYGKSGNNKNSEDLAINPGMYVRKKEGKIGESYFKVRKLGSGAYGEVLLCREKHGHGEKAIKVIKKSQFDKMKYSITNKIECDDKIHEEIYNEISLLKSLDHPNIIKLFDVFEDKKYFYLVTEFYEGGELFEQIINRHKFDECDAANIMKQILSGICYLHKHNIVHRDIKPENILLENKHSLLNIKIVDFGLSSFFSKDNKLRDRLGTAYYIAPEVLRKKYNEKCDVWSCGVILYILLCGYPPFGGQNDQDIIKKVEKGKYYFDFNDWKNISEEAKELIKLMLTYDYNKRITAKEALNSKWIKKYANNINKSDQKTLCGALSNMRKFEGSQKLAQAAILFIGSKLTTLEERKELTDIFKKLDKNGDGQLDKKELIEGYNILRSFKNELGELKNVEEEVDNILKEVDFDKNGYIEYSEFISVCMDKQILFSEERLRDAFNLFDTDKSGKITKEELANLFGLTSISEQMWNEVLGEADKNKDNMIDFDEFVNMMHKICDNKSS
Sequence of Plasmodium falciparum protein kinase 6 (PK6, PF3D7_1337100) (Q8IDW1 1-305): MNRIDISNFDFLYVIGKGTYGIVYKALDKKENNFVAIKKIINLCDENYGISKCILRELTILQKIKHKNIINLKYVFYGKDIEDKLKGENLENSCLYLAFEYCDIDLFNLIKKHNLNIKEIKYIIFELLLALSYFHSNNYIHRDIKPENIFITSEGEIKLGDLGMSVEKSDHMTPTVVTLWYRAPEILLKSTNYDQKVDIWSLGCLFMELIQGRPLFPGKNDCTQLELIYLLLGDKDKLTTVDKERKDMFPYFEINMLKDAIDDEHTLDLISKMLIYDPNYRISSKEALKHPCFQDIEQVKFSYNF
Sequence of L-lactate dehydrogenase (Plasmodium falciparum (isolate CDC / Honduras)) (Q27743 whole entry, looked up): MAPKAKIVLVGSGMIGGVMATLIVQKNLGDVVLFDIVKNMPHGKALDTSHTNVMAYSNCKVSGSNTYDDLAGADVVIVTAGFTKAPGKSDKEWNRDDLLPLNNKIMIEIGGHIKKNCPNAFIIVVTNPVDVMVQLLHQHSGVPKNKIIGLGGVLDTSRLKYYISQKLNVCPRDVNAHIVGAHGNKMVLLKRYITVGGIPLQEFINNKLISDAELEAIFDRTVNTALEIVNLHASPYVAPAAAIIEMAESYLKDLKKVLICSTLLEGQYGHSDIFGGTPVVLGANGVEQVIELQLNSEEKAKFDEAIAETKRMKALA
Sequence of Protein kinase 7 (PK7), Plasmodium falciparum 3D7 (PF3D7_0213400) (Q7YTF7 1-343): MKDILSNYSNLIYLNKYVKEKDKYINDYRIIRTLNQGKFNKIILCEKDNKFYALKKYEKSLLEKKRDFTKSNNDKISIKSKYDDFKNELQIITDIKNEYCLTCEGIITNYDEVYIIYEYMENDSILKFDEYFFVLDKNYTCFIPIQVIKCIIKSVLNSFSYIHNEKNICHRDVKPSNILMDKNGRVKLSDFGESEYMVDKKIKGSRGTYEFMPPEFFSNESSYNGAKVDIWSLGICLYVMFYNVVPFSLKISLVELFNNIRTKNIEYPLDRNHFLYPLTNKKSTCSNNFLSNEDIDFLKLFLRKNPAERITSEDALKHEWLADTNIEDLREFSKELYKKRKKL

| SMILES | growth inhibition [1] | inhibition [2] | inhibition [3] | growth inhibition [4] | outcome [5] | outcome [6] | outcome [7] | outcome [8] |
| --- | --- | --- | --- | --- | --- | --- | --- | --- |
| FC(F)(F)c1ccc2nccc(NN=Cc3ccccc3)c2c1 | 2% | 7% | -1% | 92% (active) | inactive | inactive | inactive | inactive |
| CC(C)C[C@H](Nc1ccnc(NCC2CCCCC2)n1)C(=O)NCCOc1ccccc1 | 73% (active) | 37% | 3% | 89% (active) | inactive | inactive | inactive | inactive |
| O=C(Nc1cccc(F)c1)c1ccc(C(=O)NC2CCN(CC3CCCCC3)CC2)cc1 | 16% | 22% | -7% | 96% (active) | inactive | inactive | inactive | inactive |
| O=C(c1cccc(-c2cccc(-c3nc4ccccc4[nH]3)c2)c1)N1CCCCC1CN1CCC(O)C1 (stereo not given) | 56% (active) | 66% (active) | 2% | 100% (active) | inactive | inactive | inactive | inactive |
| O=S(=O)(Nc1ccc(CCN2CCC(N3CCCCC3)CC2)cc1)c1ccc(Cl)cc1 | 18% | 23% | -1% | 101% (active) | inactive | inactive | inactive | inactive |
| CC(C)CNCc1cccc(-c2cccc(CN(CCN(C)C)C(=O)NCCc3ccccc3)c2)c1 | 83% (active) | 84% (active) | -4% | 99% (active) | inactive | inactive | inactive | inactive |
| O=C(Cc1cccc(O)c1)Nc1ccc(-c2cccc(-c3nc4ccc(C(F)(F)F)cc4[nH]3)c2)cc1 | 1% | 14% | 2% | 86% (active) | inactive | inactive | inactive | inactive |
| O=C(Nc1ccc(-c2ccc(-c3nc4ccccc4[nH]3)cc2)cc1)Nc1ccc(Cl)c(Cl)c1 | 100% (active) | 68% (active) | 4% | 102% (active) | inactive | inactive | inactive | inactive |
| CS(=O)(=O)c1ccccc1CNC(=O)c1cccc(-c2ccc(-c3nc4ccc(C(F)(F)F)cc4[nH]3)cc2)c1 | 7% | 86% (active) | 3% | 95% (active) | inactive | inactive | inactive | inactive |
| CN1CCCc2cc(NC(=O)c3cc(-c4ccc(Cl)cc4)cs3)ccc2C1 | 34% | 15% | 4% | 100% (active) | inactive | inactive | inactive | inactive |
| CCN(CCCN1CCCCC1)c1cc(C)nc(Nc2ccc(C)cc2C)n1 | 35% | 33% | 6% | 91% (active) | inactive | inactive | inactive | inactive |
| COc1ccc2nccc([C@@H](O)CN3CCC(NC(=O)/C=C/c4ccnc5ccccc45)CC3)c2c1 | 12% | 19% | -1% | 91% (active) | inactive | inactive | inactive | inactive |
| COc1ccc(-c2cccc(NC(=O)c3ccc(Cl)cc3)c2)cc1CN(C)CCN(C)C | 61% (active) | 37% | 4% | 99% (active) | inactive | inactive | inactive | inactive |
| COc1ccc(S(=O)(=O)NC2CCN(CCNC(=O)Nc3cc(C)nc4ccccc34)C2)cc1 (stereo not given) | 41% | -2% | 1% | 88% (active) | inactive | inactive | inactive | inactive |
| COc1ccc(-c2ccc(NC(=O)c3ccc(C#N)cc3)c(F)c2)cc1CN(C)CCN(C)C | 0% | 24% | -4% | 88% (active) | inactive | inactive | inactive | inactive |
| N#Cc1ccc(N[C@@H](CC2CCCCC2)C(=O)NCc2cc(F)c(F)cc2F)c2ccccc12 | 39% | 12% | -3% | 94% (active) | inactive | inactive | inactive | inactive |
| Cc1cccc(CNc2nc(C)cc(N[C@@H](CC(C)C)C(=O)NCCOc3ccccc3)n2)c1 | 35% | 15% | -1% | 93% (active) | inactive | inactive | inactive | inactive |
| CCCCn1c(Sc2ccc(C#N)c([N+](=O)[O-])c2)nnc1-c1cccc(Cl)c1 | 87% (active) | 30% | 2% | 96% (active) | inactive | inactive | inactive | inactive |
| CC1(CCc2ccccc2)N=C(Nc2ccc(Cl)cc2)N=C(N)C1c1ccc(Cl)c(Cl)c1 (stereo not given) | 98% (active) | 81% (active) | -6% | 102% (active) | inactive | inactive | inactive | inactive |
| O=[N+]([O-])c1cccc(C=NNc2ccnc3cc(F)ccc23)c1 | 100% (active) | 4% | -1% | 100% (active) | inactive | inactive | inactive | inactive |

| SMILES | growth inhibition [1] | inhibition [2] | inhibition [3] | growth inhibition [4] | outcome [5] | outcome [6] | outcome [7] | outcome [8] |
| --- | --- | --- | --- | --- | --- | --- | --- | --- |
| Cc1cc(C)c(NC(=O)N2CCCN(CCCCCNC(=O)/C=C/c3ccc(Cl)c(Cl)c3)CC2)c(C)c1 | -1% | 12% | 3% | 91% (active) | inactive | inactive | inactive | inactive |
| COc1cc(Cc2cnc(N)nc2N)c2c(c1OC)OC(C)C=C2 (stereo not given) | 1% | -1% | 6% | 87% (active) | inactive | inactive | inactive | inactive |
| Cc1cc2nc(-c3ccc(C(=O)NCc4cccc(F)c4)cc3)[nH]c2cc1C | 6% | -5% | -5% | 91% (active) | inactive | inactive | inactive | inactive |
| Cc1cc(O)c(CN2CCN(Cc3cccs3)CC2)cc1C(C)C | 97% (active) | 7% | -2% | 98% (active) | inactive | inactive | inactive | inactive |
| O=C(CNCC1CCCCC1)Nc1cc(C(F)(F)F)ccc1Cl | 67% (active) | 1% | 2% | 86% (active) | inactive | inactive | inactive | inactive |
| CCC(C)NCC(O)(c1ccc(Cl)cc1)c1ccc(Cl)cc1 (stereo not given) | 76% (active) | 5% | 0% | 95% (active) | inactive | inactive | inactive | inactive |
| Cc1cc(NN=Cc2ccccn2)c2cc(F)ccc2n1 | 96% (active) | 9% | 5% | 100% (active) | inactive | inactive | inactive | inactive |
| CSc1ccc(C=CC(=O)NC(=O)c2ccccc2O)cc1 | 96% (active) | 2% | 4% | 97% (active) | inactive | inactive | inactive | inactive |
| CC(C)(C)c1ccc(C(=O)N2CCC3(CC2)C(=O)N(CC(=O)NCC2CCCO2)CN3c2ccccc2)cc1 (stereo not given) | 100% (active) | 8% | 0% | 100% (active) | inactive | inactive | inactive | inactive |
| CN(C)c1cc(NC(=O)Nc2ccccc2)c2ccccc2n1 | 98% (active) | 11% | -5% | 101% (active) | inactive | inactive | inactive | inactive |
| COc1ccc(CNCc2cccc(-c3ccc(-c4nc5ccccc5[nH]4)cc3)c2)cc1 | 60% (active) | 22% | 2% | 101% (active) | inactive | inactive | inactive | inactive |
| Cc1ccnc(NC(=O)c2cc(-c3cccc([N+](=O)[O-])c3)nc3onc(C)c23)c1 | 44% | 5% | -1% | 91% (active) | inactive | inactive | inactive | inactive |
| COc1ccc(-n2ncc(C(=O)N3CCC4(C3)C(=O)N(c3ccccc3)c3ccccc34)c2C)cc1 (stereo not given) | 91% (active) | 45% | 0% | 88% (active) | inactive | inactive | inactive | inactive |
| COc1cccc(CNc2noc(-c3c(-c4ccccc4)noc3C)n2)c1OC | 86% (active) | -3% | -2% | 97% (active) | inactive | inactive | inactive | inactive |
| Cc1cc(Cl)ccc1N(Cc1ccccc1)c1ccnc(Cl)n1 | 98% (active) | 16% | 2% | 97% (active) | inactive | inactive | inactive | inactive |
| CCN1CCC(N(Cc2ccc(-c3ccc(C(F)(F)F)cc3)cc2)C(=O)Cn2nc(C)c(=O)cc2SCc2ccc(F)cc2)CC1 | 94% (active) | 77% (active) | -1% | 94% (active) | inactive | inactive | inactive | inactive |
| CC(CN1CCN(C)CC1)C(=O)Nc1ccc(-c2cccc(-c3nc4ccc(C(F)(F)F)cc4[nH]3)c2)cc1 (stereo not given) | 96% (active) | 16% | -6% | 99% (active) | inactive | inactive | inactive | inactive |
| CC(C)NCc1cccc(-c2ccc(-c3nc4ccccc4[nH]3)cc2)c1 | 66% (active) | 4% | -2% | 101% (active) | inactive | inactive | inactive | inactive |
| c1ccc(Oc2ccc(Nc3ccnc4c(-c5ccccn5)cccc34)cc2)cc1 | 58% (active) | 31% | -8% | 100% (active) | inactive | inactive | inactive | inactive |
| CCOC(=O)c1cn(CC)c2cc(N(C)CCc3ccc(OC)c(OC)c3)c(F)cc2c1=O | 96% (active) | 9% | 4% | 92% (active) | inactive | inactive | inactive | inactive |
